Measured values from PubChem BioAssay (Tox21).
Values joined by “and” are separate entries in the source; they are usually repeats but may differ in a detail not shown here. Equal values may be shown once. Inconclusive results are not listed. Active and inactive are the calls of the source. Unless noted, calls come from the whole dose curve; as a rule, active = well fitted curve in the direction sought with a large enough effect in the repeat runs; inconclusive = weak or mixed curves; inactive = no such curve, though single readings can be large; an effect the other way counts as inactive or inconclusive.

Tests used:
[1] = qHTS assay to identify small molecule agonists of H2AX (AID 1224845; active = well fitted activation curve with a large enough effect in the signal ratio in the repeat runs, not every such curve was filed as active; the % refers to the signal ratio)
In short: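 Wild-type CHO-K1 cells, plated overnight, exposed 3hr at 37C to 15 concentrations (0.76% DMSO final). Lysed, then HTRF anti-pH2AX (S139) cryptate and anti-H2AX-d2 antibodies, 24 hr room temperature; 665/620 nm emission read.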

[2] = qHTS assay to identify small molecule agonists of the hypoxia (HIF-1) signaling pathway (AID 1224846; active = well fitted activation curve with a large enough effect in the signal ratio in the repeat runs, not every such curve was filed as active; the % refers to the signal ratio)
In short: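 Measured by blue/green FRET after loading CCF4-AM: beta-lactamase expressed from a hypoxia response element in ME-180 cells. Test agents were delivered in DMSO and left 17 hrs; cells had been plated 5 hrs earlier in low-serum (0.5% dialyzed FBS) medium.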

[3] = qHTS assay to identify small molecule agonists of H2AX - cell viability counter screen (AID 1224847; calls by dose curve; note: top concentration of the series differs between compounds; nearly all actives have a fitted effect of over 30% in size)
In short: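 For this counter screen, overnight-attached CHO-K1 cells received test compounds (15 concentrations, 0.76% DMSO final); 3 hr later at 37C, CellTiter-Glo reagent was added and luminescence recorded after 30 min at room temperature.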

[4] = qHTS RealTime-Glo MT Cell Viability Assay in HepG2 cells - 24 hour (AID 1224867); note: nearly all actives have a fitted effect of over 50% in size
In short: (§1)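 Tox21 10K library screened in qHTS format on HepG2 cells carrying RealTime-Glo reagents. Compounds were added after a 5 h preincubation, and the luminescent signal from continuous culture was measured repeatedly during 40 h treatment.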

[5] = qHTS RealTime-Glo MT Cell Viability Assay in HEK293 cells - 32 hour (AID 1224868); note: top concentration of the series differs between compounds; nearly all actives have a fitted effect of over 50% in size
In short: (§2)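 Luminescence generated by NanoLuc from substrate produced by living HEK293 cells served as the viability signal. Each value reflects the reading at its stated time point during continuous 40 h compound exposure at 37 C.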

[6] = A CellTox Green Cytotoxicity Assay to monitor cytotoxicity in HEK293 cells - 0 hour (AID 1224869); note: nearly all actives have a fitted effect of over 50% in size
In short: (§3)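 Each value comes from one timepoint of a single continuous run in which HEK293 cells with CellTox Green were exposed to compound for up to 40 h at 37 C, dye fluorescence rising with cell death.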

[7] = qHTS RealTime-Glo MT Cell Viability Assay in HepG2 cells - 40 hour (AID 1224870); note: nearly all actives have a fitted effect of over 50% in size
In short: (§4)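 HepG2 cells (600/well) mixed with RealTime-Glo MT reagent, settled 5 h at 37 C/5% CO2 before compound addition. Nonlytic NanoLuc luminescence from viable-cell prosubstrate reduction read repeatedly during 40 h treatment at 37 C.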

[8] = A CellTox Green Cytotoxicity Assay to monitor cytotoxicity in HEK293 cells - 40 hour (AID 1224871); note: nearly all actives have a fitted effect of over 45% in size
In short: as §3

[9] = qHTS RealTime-Glo MT Cell Viability Assay in HEK293 cells - 16 hour (AID 1224872)
In short: as §2

[10] = qHTS RealTime-Glo MT Cell Viability Assay in HepG2 cells - 8 hour (AID 1224873); note: nearly all actives have a fitted effect of over 55% in size
In short: as §4

[11] = qHTS RealTime-Glo MT Cell Viability Assay in HEK293 cells - 40 hour (AID 1224874); conditions: RealTime-Glo luminescence; max response: hits give low values; note: nearly all actives have a fitted effect of over 50% in size
In short: (§5)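 qHTS format; HEK293 cells with NanoLuc/prosubstrate reagent, 37 C/5% CO2 for 5 h pre-dosing; compounds 23 nL in DMSO; luminescence at each time point reflects viable cells.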

[12] = A CellTox Green Cytotoxicity Assay to monitor cytotoxicity in HEK293 cells - 24 hour (AID 1224875); note: nearly all actives have a fitted effect of over 45% in size
In short: as §3

[13] = A CellTox Green Cytotoxicity Assay to monitor cytotoxicity in HepG2 cells - 16 hour (AID 1224876); note: nearly all actives have a fitted effect of over 45% in size
In short: (§6)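 Continuous culture of HepG2 cells with a membrane-impermeant DNA dye; rising fluorescence marks dead cells. Compound exposure lasted up to 40 h at 37 C, with reads every 8 h from 0 h.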

[14] = qHTS RealTime-Glo MT Cell Viability Assay in HepG2 cells - 32 hour (AID 1224877); note: nearly all actives have a fitted effect of over 55% in size
In short: as §1

[15] = A CellTox Green Cytotoxicity Assay to monitor cytotoxicity in HepG2 cells - 40 hour (AID 1224879); note: nearly all actives have a fitted effect of over 40% in size
In short: as §6

[16] = qHTS RealTime-Glo MT Cell Viability Assay in HEK293 cells - 0 hour (AID 1224880); note: top concentration of the series differs between compounds; nearly all actives have a fitted effect of over 45% in size
In short: as §5

[17] = A CellTox Green Cytotoxicity Assay to monitor cytotoxicity in HepG2 cells - 24 hour (AID 1224878); note: nearly all actives have a fitted effect of over 45% in size
In short: as §6

[18] = qHTS assay to identify small molecule antagonists of the estrogen related receptor (ERR) signaling pathway from Tox21 library (AID 1224848); note: nearly all actives have a fitted effect of over 50% in size
In short: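 Luminescent reporter read-out (ONE-Glo) from NTP's ERR cell line after 18 h treatment at 37 C with DMSO-dissolved Tox21 compounds; cells pre-plated 6 h beforehand at 2,000 per well.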

[19] = qHTS assay to identify small molecule agonists of the estrogen related receptor (ERR) signaling pathway from Tox21 library (AID 1224849; calls by dose curve; note: nearly all actives have a fitted effect of over 15% in size); conditions: ERR reporter cell line, ONE-Glo luciferase, 18 h; at 92.4 µM (top of the series)
In short: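 We plated ERR reporter cells, waited 6 h, added compounds in DMSO by pin tool and incubated them 18 h at 37 C. ONE-Glo was then added and luminescence read after 30 min.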
% is set by controls: 0 for no effect and ±100 for the full control effect.

OC1CCCCC1
inactive: Potency [1] | outcome [2] | Potency [3] | Potency [4] | Potency [5] | Potency [6] | Potency [7] | Potency [8] | Potency [9] | Potency [10] | max response [11] 6.11% and 1.84% | Potency [12] | Potency [13] | Potency [14] | Potency [15] | Potency [16]

O=C(O)C1=NN(c2ccc(S(=O)(=O)O)cc2)C(=O)C1
inactive: outcome [2] | Potency [3] | Potency [4] | Potency [5] | Potency [6] | Potency [7] | Potency [8] | Potency [9] | Potency [10] | max response [11] 6.57% and 2.54% | Potency [12] | Potency [13] | Potency [14] | Potency [17] | Potency [15] | Potency [16]

CN1Cc2c(N)cccc2C(c2ccccc2)C1 (stereo unspecified)
inactive: Potency [1] | Potency [3] | Potency [4] | Potency [5] | Potency [6] | Potency [7] | Potency [8] | Potency [9] | Potency [10] | max response [11] -23.8% and -3.82% | Potency [12] | Potency [13] | Potency [14] | Potency [17] | Potency [15] | Potency [16]

Cc1ccccc1C=O
inactive: Potency [1] | outcome [2] | Potency [3] | Potency [4] | Potency [5] | Potency [6] | Potency [7] | Potency [8] | Potency [9] | Potency [10] | max response [11] 5.78% and -0.406% | Potency [12] | Potency [13] | Potency [14] | Potency [17] | Potency [15] | Potency [16]

NC(N)=S
inactive: Potency [1] | outcome [2] | Potency [3] | Potency [4] | Potency [5] | Potency [6] | Potency [7] | Potency [8] | Potency [9] | Potency [10] | max response [11] 2.78% and 0.322% | Potency [12] | Potency [13] | Potency [14] | Potency [17] | Potency [15] | Potency [16]

CC(C)(CO)CO
inactive: Potency [1] | outcome [2] | Potency [3] | Potency [18] | activity change, positive = activation [19] 2.96% and 5.63% | Potency [4] | Potency [5] | Potency [6] | Potency [7] | Potency [8] | Potency [9] | Potency [10] | max response [11] 3.9% and 0.954% | Potency [12] | Potency [13] | Potency [14] | Potency [15] | Potency [16]

NC1CCCCC1N (stereo unspecified)
inactive: Potency [1] | outcome [2] | Potency [3] | Potency [18] | activity change, positive = activation [19] 1.49% and 5.92% | Potency [4] | Potency [5] | Potency [6] | Potency [7] | Potency [8] | Potency [9] | Potency [10] | max response [11] -12.3% and -1.05% | Potency [12] | Potency [13] | Potency [14] | Potency [15] | Potency [16]

CCCCCCC(=O)O
inactive: Potency [1] | outcome [2] | Potency [3] | Potency [18] | activity change, positive = activation [19] 5.44% and -1.64% | Potency [4] | Potency [5] | Potency [6] | Potency [7] | Potency [8] | Potency [9] | Potency [10] | max response [11] 0.822% and 2.88% | Potency [12] | Potency [13] | Potency [14] | Potency [17] | Potency [15] | Potency [16]

CC(O)CNCC(C)O (stereo unspecified)
inactive: Potency [1] | outcome [2] | Potency [3] | Potency [4] | Potency [5] | Potency [6] | Potency [7] | Potency [8] | Potency [9] | Potency [10] | max response [11] 3.16% | Potency [12] | Potency [13] | Potency [14] | Potency [17] | Potency [15] | Potency [16]

C=CC(=O)NCOCCCC
inactive: Potency [1] | outcome [2] | Potency [3] | Potency [4] | Potency [5] | Potency [6] | Potency [7] | Potency [8] | Potency [9] | Potency [10] | max response [11] 1.11% and 4.5% | Potency [12] | Potency [13] | Potency [14] | Potency [15] | Potency [16]

Cc1ccncc1
inactive: Potency [1] | outcome [2] | Potency [3] | Potency [4] | Potency [5] | Potency [6] | Potency [7] | Potency [8] | Potency [9] | Potency [10] | max response [11] 1.94% and -1.5% | Potency [12] | Potency [13] | Potency [14] | Potency [15] | Potency [16]
